Laboratory results as given in PubChem BioAssay (NCI).
Compounds without any hit were thinned out: in the full panel of roughly 83,000, 20% have a hit.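 Growth was measured after 48 h exposure to one concentration of compound in 96-well plates. Values under 10 count as active.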 Calls of active or inactive are those of the source.

Columns and labels:
Assay in all cases: NCI-60 one-dose screen, 48 h (100 = growth as untreated, 0 = no growth, -100 = all killed)
[1] = system: NCI-H23 lung; conditions: 10 µM unless noted
[2] = system: NCI-H226 lung; conditions: 10 µM unless noted
[3] = system: NCI-H322M lung; conditions: 10 µM unless noted
[4] = system: HOP-62 NSCLC; conditions: 10 µM unless noted
[5] = system: NCI-H460 lung; conditions: 10 µM unless noted
[6] = system: HOP-92 NSCLC; conditions: 10 µM unless noted
[7] = system: NCI-H522 lung; conditions: 10 µM
[8] = system: 786-0 renal; conditions: 10 µM unless noted
[9] = system: COLO 205 colon; conditions: 10 µM unless noted
[10] = system: DU-145 prostate; conditions: 10 µM unless noted
[11] = system: K-562 leukemia; conditions: 10 µM unless noted
[12] = system: MALME-3M melanoma; conditions: 10 µM unless noted
[13] = system: MDA-MB-231 breast; conditions: 10 µM unless noted
[14] = system: RXF 393 renal; conditions: 10 µM unless noted
[15] = system: SF-268 CNS; conditions: 10 µM unless noted
[16] = system: SF-295 CNS; conditions: 10 µM unless noted
[17] = system: SF-539 CNS; conditions: 10 µM unless noted
[18] = system: UACC-257 melanoma; conditions: 10 µM unless noted
[19] = system: M14 melanoma; conditions: 10 µM unless noted

Measured: growth

NC(=O)c1cc(Br)cc(Br)c1NS(=O)(=O)c1ccccc1
inactive: [1] 100% | [2] 95.3% | [3] 94.5% | [4] 98% | [5] 102% | [6] 93.6% | [7] 100% | [8] 108% | [9] 101% | [10] 110% | [11] 122% | [12] 94.1% | [13] 88.1% | [14] 104% | [15] 108% | [16] 98.2% | [17] 98.6% | [18] 131% | [19] 101%

Cc1ccc(/C=C/C(=O)c2ccc(F)cc2)s1
inactive: [1] 85% | [2] 85.1% | [3] 94.2% | [4] 103% | [5] 80.6% | [6] 64% | [7] 62.8% | [8] 76.7% | [9] 108% | [10] 90.8% | [11] 38.1% | [12] 78.9% | [13] 105% | [14] 84.8% | [15] 92.2% | [16] 88.5% | [17] 103% | [18] 90.3% | [19] 95.1%

NC(=NCCCCCCN=C(N)/N=C(\N)Nc1ccc(Cl)cc1)/N=C(\N)Nc1ccc(Cl)cc1
active: [1] 8.42% | [2] -9.31% | [4] -25.3% | [5] -1.1% | [6] -3.2% | [7] -11.1% | [9] -96.4% | [11] 8.11% | [13] 0.0954% | [14] 1.06% | [16] -9.13% | [17] 0.167%
inactive: [3] 19.8% | [8] 14% | [10] 33.2% | [12] 26.7% | [15] 20.8% | [18] 33.7% | [19] 22.6%

COc1ccc(C2CC(c3ccc(Nc4ccnc5cc(Cl)ccc45)cc3)=NN2C(C)=O)cc1 (stereo unspecified)
inactive: [1] 84.3% | [2] 79.2% | [3] 98.8% | [4] 89.4% | [5] 85.4% | [6] 36.5% | [7] 67.3% | [8] 81.2% | [9] 96% | [10] 88.1% | [11] 32.3% | [12] 58.2% | [13] 80.9% | [14] 73.1% | [15] 72.2% | [16] 42.6% | [17] 95.8% | [18] 88% | [19] 79.5%

Cc1cc(C)c(C(=O)c2cccs2)c(C)c1
inactive: [1] 100% | [2] 99.8% | [3] 106% | [4] 95.2% | [5] 109% | [6] 74.4% | [7] 93.3% | [8] 100% | [9] 103% | [10] 111% | [11] 98.4% | [12] 110% | [13] 107% | [14] 110% | [15] 104% | [16] 122% | [17] 106% | [18] 99.3% | [19] 103%

O=Cc1ccccc1C(=O)O
inactive: [1] 100% | [2] 100% | [3] 96.7% | [4] 96.7% | [5] 99.5% | [6] 101% | [7] 96.7% | [8] 97.4% | [9] 112% | [10] 103% | [11] 90.5% | [12] 103% | [13] 109% | [14] 125% | [15] 96.3% | [16] 96.9% | [17] 94.8% | [19] 101%

COc1ccc2c(c1)[n+](=O)c(/C=C/C(=O)c1cc(OC)c(OC)c(OC)c1)c(C)n2[O-]
active: [6] -22.4% | [7] -60.1% | [11] 2.27%
inactive: [1] 80% | [2] 84.5% | [3] 110% | [4] 94.3% | [5] 81.8% | [8] 67.2% | [9] 32% | [10] 17.5% | [12] 86% | [13] 84.1% | [14] 38.5% | [15] 69.4% | [16] 46.4% | [17] 70.2% | [18] 63.6% | [19] 63.6%

O=C(O)CCC(=O)OC[C@@H](NC(=O)C(Cl)Cl)[C@H](O)c1ccc([N+](=O)[O-])cc1
inactive: [1] 98.4% | [2] 89.3% | [3] 99.5% | [4] 98.5% | [5] 111% | [6] 86.7% | [7] 91.7% | [8] 93.7% | [9] 99.4% | [10] 110% | [11] 98.6% | [12] 96% | [13] 103% | [14] 104% | [15] 109% | [16] 101% | [17] 100% | [18] 104% | [19] 98%
